Tau fluor counter = Counterscreen qHTS for Inhibitors of Tau Fibril Formation, Fluorescence Polarization. 280,000 compounds, 0.93% hits. Potency, µM (doses to about 57.7 µM). tau K18 P301L Alexa594 fluorescence, heparin fibrillization; note: nearly all actives have a fitted effect of over 55% in size
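Human tau K18 P301L (15 uM unlabeled, 0.24 uM Alexa 594-labeled) in 100 mM sodium acetate pH 7 with 20 uM heparin, 6 hr at 37 C. ThT 30 uM added, 1 hr ambient; Alexa 594 FP and total fluorescence read at 555/632 nm.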
Tau fibril FP = qHTS for Inhibitors of Tau Fibril Formation, Fluorescence Polarization; K18 P301L tau heparin fibrillization, Alexa594 FP, 6 h; Potency, µM (doses to about 57.7 µM), hits mostly inhibitors; 280,000 compounds, 0.39% hits; note: nearly all actives have a fitted effect of over 55% in size
Target sequence (P10636 561-689 P618L limits assumed): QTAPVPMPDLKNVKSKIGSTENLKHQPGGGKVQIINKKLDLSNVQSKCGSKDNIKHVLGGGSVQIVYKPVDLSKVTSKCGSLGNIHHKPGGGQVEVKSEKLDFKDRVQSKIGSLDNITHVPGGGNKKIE
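Recombinant K18 P301L […], labeled with Alexa 594 at 0.24 uM over 15 uM unlabeled; heparin inducer 20 uM final; 37 C, 6 hr; FP endpoint.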
Sfp PPTase inh = qHTS Assay for Inhibitors of Bacillus subtilis Sfp phosphopantetheinyl transferase (PPTase); 310,000 compounds, 3.5% hits; Biochemical Sfp PPTase activity, qHTS; Potency, µM, usual class: inhibitors;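 note: the enzyme is Sfp with the accession as filed and its product quenches rhodamine fluorescence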
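With Hepes-Na pH 7.6 buffer containing 10 mM MgCl2, Sfp (15 nM) modified BHQ-2-YbbR (12.5 uM) using rhodamine-CoA (5 uM). Two reads 30 minutes apart at 525/598 nm yielded each well's rate.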
G9a block = qHTS Assay for Inhibitors of Histone Lysine Methyltransferase G9a. AID 504332, 2011. G9a H3K9 monomethylation, AlphaScreen, 2 h. Histone-lysine N-methyltransferase EHMT2 (Homo sapiens), Q96KQ7. 350,000 compounds, 8.8% hits. Potency, µM (highest dose often 102 µM), usual class: inhibitors; note: nearly all actives have a fitted effect of over 75% in size
Target sequence (Q96KQ7 913-1193 limits assumed): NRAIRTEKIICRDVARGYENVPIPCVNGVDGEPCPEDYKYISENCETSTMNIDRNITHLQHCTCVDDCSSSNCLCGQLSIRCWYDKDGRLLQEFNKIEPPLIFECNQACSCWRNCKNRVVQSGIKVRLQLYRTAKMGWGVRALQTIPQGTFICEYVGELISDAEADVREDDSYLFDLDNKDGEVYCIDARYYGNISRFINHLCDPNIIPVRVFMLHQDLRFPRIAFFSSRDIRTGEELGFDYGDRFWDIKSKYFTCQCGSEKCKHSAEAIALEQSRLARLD
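G9a (20 nM) preincubated 15 min RT with compounds, then 500 nM biotinylated H3K9 peptide and 20 uM SAM added; 2 h RT reaction. Monomethyl-H3K9 product detected by AlphaScreen with anti-H3K9me1 antibody, streptavidin donor and anti-rabbit IgG acceptor beads.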
Tau ThT inhib = qHTS for Inhibitors of Tau Fibril Formation, Thioflavin T Binding; 270,000 compounds, 2.1% hits; Microtubule-associated protein tau (Homo sapiens), P10636; AID 1460, 2008; Potency, µM (doses to about 57.4 µM), hits mostly inhibitors; recombinant tau K18 P301L (four-repeat tau fragment), heparin-induced fibrillization, ThT fluorescence; note: nearly all actives have a fitted effect of over 55% in size
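K18 P301L tau (15 uM + 0.24 uM Alexa 594-tagged), heparin 20 uM, NaOAc pH 7, 6 h 37 C; ThT 30 uM, 1 h RT, ex 450/em 510 nm.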
FBPA coupling cs = qHTS Assay for Inhibitors of Fructose-1,6-bisphosphate Aldolase from Giardia Lamblia: Coupling assay counterscreen | coupling enzyme system counterscreen, AmpLite Red fluorescence | activity change, negative = inhibition, % at 58.2 µM, hits read low | 290,000 compounds, 0.67% hits; in the data active = activity change below about -30%
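Coupling enzymes only (glyceraldehyde-3-phosphate) + compound, at 57.5 uM final, 10 min RT; add substrate/coupling/AmpLite Red mix, 20 min RT; fluorescence ex 525/em 598 nm. Actives flag coupling-system interference.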
Each line names hits and unclear results; the compound was inactive in the other large screens; [ ] = remark or other dose. This is a sample that favours compounds with a hit; in the whole collection about 11% have one here. Unless noted, calls come from the whole dose curve; as a rule, active = well fitted curve in the direction sought with a large enough effect; inconclusive = small, poorly fitted or top-dose-only effect, or another doubt; inactive = no such curve, though single readings can be large; an effect the other way counts as inactive or inconclusive.

Cc1nc(C(=O)NNC(=O)c2ccc(C(F)(F)F)cc2)cs1	G9a block inconclusive
COc1ccc(-n2c(=S)[nH]c3cc(C(=O)NCCCN4CCOCC4)ccc3c2=O)cc1OC	G9a block 35µM (no result: Tau fluor counter, Tau fibril FP, Tau ThT inhib)
COc1cc(Br)cc(C=Nc2cccc(C(F)(F)F)c2)c1O	Tau ThT inhib 14µM
O=C(NCc1ccccc1)c1nnc(CS(=O)(=O)c2ccccc2)o1	none (no result: Tau fluor counter, Tau fibril FP, Tau ThT inhib)
Cc1ccc(Cl)cc1NC(=O)C1CCN(c2nc3ccccc3n3cccc23)CC1	none (no result: Sfp PPTase inh, FBPA coupling cs)
O=C(CSC1=Nc2ccccc2C2=NC(Cc3c[nH]c4ccccc34)C(=O)N12)NC1CCCCC1 (centres undefined)	G9a block 50.1µM, Tau ThT inhib inconclusive
CCC(=O)N1CCc2cc(Br)cc(S(=O)(=O)NCCc3cccc(C)c3)c21	none (no result: Sfp PPTase inh, FBPA coupling cs)
CCn1c(=O)c([N+](=O)[O-])c(NCCN(C)C)c2ccccc21	Sfp PPTase inh 3.5µM, G9a block 56µM
CC1(C)C2CCC1(CS(=O)(=O)NCc1ccc(C(F)(F)F)cc1)C(=O)C2 (centres undefined)	none (no result: Tau fluor counter, Tau fibril FP, Tau ThT inhib)
O=C(Nc1cnc(N2CCC(N3CCCCC3)CC2)c(C(=O)O)c1)c1ccc(Br)cc1	G9a block inconclusive (no result: Sfp PPTase inh, FBPA coupling cs)
COc1cc2nc(Nc3ccc(C)c(Cl)c3)nc(N)c2cc1OC	Sfp PPTase inh 44.7µM, G9a block 50.1µM (no result: Tau fluor counter, Tau fibril FP, Tau ThT inhib)
Cc1cccc2sc(N(CCN(C)C)C(=O)C3CCN(S(=O)(=O)c4cccs4)CC3)nc12	G9a block 31.6µM (no result: Tau fluor counter, Tau fibril FP, Sfp PPTase inh, Tau ThT inhib, FBPA coupling cs)
O=C(CSc1cccc[n+]1[O-])Nc1cc2c(cc1Cl)C(=O)c1ccccc1C2=O	Sfp PPTase inh inconclusive, G9a block 7.9µM, Tau ThT inhib inconclusive
CCOC(=O)c1cc(-c2ccc(N3CCOCC3)cc2)nn1-c1ccccc1	none
COc1cc2c(Nc3ccc(Br)cc3F)ncnc2cc1OCC1CCN(C)CC1	G9a block inconclusive (no result: Tau fluor counter, Tau fibril FP, Tau ThT inhib, FBPA coupling cs)
Cc1cnc2c(c1SCC(=O)NCc1ccccc1Cl)c(=O)n(C)c(=O)n2C	none (no result: Sfp PPTase inh, FBPA coupling cs)
Cc1ccccc1CNC(=O)c1ccc(Cn2c(SCc3cccc(F)c3)nc3cccnc32)cc1	none (no result: Sfp PPTase inh, FBPA coupling cs)
CC1(C)Cc2ccccc2C(N/N=C/c2cccc(F)c2)=N1	G9a block 40µM
CCc1ccc(NCc2cc3c(C)nn(-c4ccccc4)c3[nH]c2=O)cc1	Tau fluor counter inconclusive, Tau ThT inhib inconclusive
COCCN1C(=O)C(=O)/C(=C(/O)c2ccc(S(=O)(=O)N3CCOCC3)cc2)C1c1cccc(O)c1 (centres undefined)	none
c1ccc(CSc2ccc(-c3cccs3)nn2)nc1	G9a block 16µM, Tau ThT inhib inconclusive
COc1ccc(C2C(C#N)=C(N)N3C(=C2C#N)Sc2ccccc23)cc1 (centres undefined)	G9a block 6.31µM, Tau ThT inhib inconclusive
Cc1ccc(-c2nc3ncccn3c2Nc2ccc3c(c2)OCCO3)o1	Sfp PPTase inh 45µM, G9a block inconclusive, Tau ThT inhib inconclusive
COc1ccc(OC)c(-c2csc(NC(=O)CSc3ccccc3)n2)c1	Tau fluor counter inconclusive
Cc1cc(C(=O)CSc2nnnn2C)c(C)n1C1CC1	none
COc1ccccc1NCc1ccc([N+](=O)[O-])s1	Tau fluor counter inconclusive, G9a block 7.9µM, Tau ThT inhib inconclusive
Cc1nnc(N/N=C/c2c(Cl)cccc2Cl)n1N	Sfp PPTase inh inconclusive
Cc1ccccc1NC(=O)c1sc2nc3c(cc2c1N)CCCC3	Tau ThT inhib inconclusive (no result: Sfp PPTase inh, FBPA coupling cs)
C[n+]1ccc(/C=N/Nc2nc(Cl)c(C#N)c(Cl)c2Cl)cc1	Tau fluor counter 11µM[quencher], G9a block inconclusive, Tau ThT inhib 13µM
O=C(CC1C(=O)NCCN1Cc1cccc(F)c1)NCCCCCN1CCOCC1 (centres undefined)	G9a block 71µM (no result: Tau fluor counter, Tau fibril FP, Tau ThT inhib, FBPA coupling cs)
O=C(NCCCN1CCN(c2ccccc2)CC1)c1nnc(Cc2ccc(F)cc2)o1	none (no result: Sfp PPTase inh, FBPA coupling cs)
COc1ccccc1Cn1c(=S)[nH]c2cc(C(=O)NCC3CCCO3)ccc2c1=O (centres undefined)	none
CCOC(=O)C1CCCN(Cc2c(Cl)cccc2Cl)C1 (centres undefined)	G9a block inconclusive
CC(C)(C)C1CCC(OCC(O)CN2CCN(c3ccccn3)CC2)CC1 (centres undefined)	G9a block 32µM, Tau ThT inhib inconclusive
CC(=O)Oc1ccc(N2C(=O)C3C4C=CC(CO)(O4)C3C2=O)cc1 (centres undefined)	Sfp PPTase inh 16µM, G9a block 1µM
Cc1c(CCNS(=O)(=O)c2ccccc2)sc2nc(-c3ccc(Cl)cc3)nn12	none (no result: Sfp PPTase inh, FBPA coupling cs)
COc1cc(/C=N/Nc2ccc(Cl)c(C(=O)O)c2)ccc1OC(=O)c1ccccc1F	G9a block 40µM (no result: Tau fluor counter, Tau fibril FP, Tau ThT inhib)
CC1CN(CCCCN2C(=O)c3ccccc3C2=O)CC(C)O1 (centres undefined)	Sfp PPTase inh inconclusive, G9a block 3.2µM
O=C(C1=C[C@H](c2csc3ccccc23)C[C@H](OCCCCO)O1)N1CCN(Cc2ccc3c(c2)OCO3)CC1	Tau fibril FP inconclusive, G9a block inconclusive, Tau ThT inhib inconclusive
COc1cccc(NC(=O)CN(CCc2ccccc2)S(=O)(=O)c2ccc(Cl)cc2)c1	Tau fluor counter inconclusive, Tau fibril FP inconclusive, G9a block 14.1µM (no result: Sfp PPTase inh, FBPA coupling cs)

Screening data deposited in PubChem by National Center for Advancing Translational Sciences (NCATS).
